In PubChem BioAssay (NCI) one finds growth data, which are given here for seven compounds.

Structures are written as SMILES. Several values for one entry are separate records, joined by “and”; a condition that tells them apart may be missing. Equal entries are not always repeated. Compounds without any hit were thinned out: in the full panel of roughly 83,000, 20% have a hit.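 Results are percent growth after 48 hours of single-concentration exposure. 100 means growth as in untreated cells, lower positive values show inhibition; negative values down to -100 show cell death.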 Unmarked numbers belong to inactive results. Activity calls are given as the source filed them. Rule for the calls: active = growth percent below 10; inactive = the rest.

Among the test systems are MOLT-4 leukemia; SR leukemia; RPMI-8226 leukemia; OVCAR-8 ovarian; OVCAR-5 ovarian; OVCAR-4 ovarian; SK-OV-3 ovarian; IGROV1 ovarian; NCI/ADR-RES ovarian; T-47D breast; BT-549 breast; MDA-MB-435 melanoma; SW-620 colon; MCF7 breast; HCT-116 colon; HCC-2998 colon; KM12 colon; HS 578T breast; OVCAR-3 ovarian.
What all share (assay): NCI-60 one-dose screen, 48 h (100 = growth as untreated, 0 = no growth, -100 = all killed)
Holding throughout (details): 10 µM unless noted

As for `CC[C@H](C)[C@H](NC(=O)CN(C)C)C(=O)N(C)[C@H](C[C@@H](OC(C)=O)c1nc(C(=O)NC23C4C5C2C2C3C4C52C(=O)OC)cs1)C(C)C` (some centres not stated), the growth was 11% with MOLT-4 leukemia; 10.4% in the experiment on SR leukemia; 20.1% in the experiment with RPMI-8226 leukemia; 21.6% with OVCAR-8 ovarian; 71.4% with OVCAR-5 ovarian; 48.7% with OVCAR-4 ovarian. Also, the growth in the experiment on SK-OV-3 ovarian is 35.1%; in the experiment on IGROV1 ovarian, 36.3%; in the experiment on NCI/ADR-RES ovarian it was 63.7%; in the experiment with T-47D breast, 62.9%; in the experiment with BT-549 breast it was 4.22% (active); in the experiment on MDA-MB-435 melanoma, -59.9% (active). Further, the growth in the experiment on SW-620 colon is 25.9%; in the experiment on MCF7 breast it was 21.6%; in the experiment with HCT-116 colon, -2.36% (active); with HCC-2998 colon, 18.5%; in the experiment with KM12 colon, 13.2%.

For `Cc1ccc(N2CCN(CCC#N)CC2)cc1`, the growth was 105% with MOLT-4 leukemia; 99.3% in the experiment on SR leukemia; 96.7% in the experiment with RPMI-8226 leukemia; 97.3% with OVCAR-8 ovarian; 92.5% with OVCAR-5 ovarian; 110% in the experiment on OVCAR-4 ovarian. The growth was 93.4% in the experiment on SK-OV-3 ovarian; 95.5% in the experiment on IGROV1 ovarian; 135% in the experiment on HS 578T breast; 98.8% with NCI/ADR-RES ovarian; 90.9% in the experiment on T-47D breast; 79% with BT-549 breast. Further, the growth in the experiment with MDA-MB-435 melanoma was 101%; in the experiment on SW-620 colon it was 90.3%; in the experiment with MCF7 breast it was 73.8%; in the experiment with HCT-116 colon it was 95.7%; in the experiment with HCC-2998 colon, 88%; in the experiment on KM12 colon, 90%.

For `CCCn1cc2c3c(cccc31)[C@H]1C[C@@H](C)CN(C)[C@@H]1C2`, the growth with MOLT-4 leukemia was 77.6%; in the experiment on SR leukemia, 71.4%; with RPMI-8226 leukemia, 48.4%; in the experiment with OVCAR-8 ovarian it was 89.1%; with OVCAR-5 ovarian it was 84.4%; with SK-OV-3 ovarian, 87.9%. Moreover, the growth in the experiment with IGROV1 ovarian was 35.1%; with OVCAR-3 ovarian, 84.4%; in the experiment on HS 578T breast it was 83.6%; with T-47D breast, 72.6%; in the experiment with BT-549 breast, 89%; in the experiment with MDA-MB-435 melanoma, 112%. Besides, the growth in the experiment on SW-620 colon is 90.1%; with MCF7 breast it was 85%; in the experiment with HCT-116 colon it was 53%; in the experiment with HCC-2998 colon, 95.7%; in the experiment on KM12 colon it was 97.6%.

For `O=C(O)C1C(C(=O)O)C2(Cl)C(Cl)=C(Cl)C1(Cl)C2(Cl)Cl` (configuration not stated), the growth with MOLT-4 leukemia is 115% and 106%; in the experiment on SR leukemia, 104% and 118%; in the experiment on RPMI-8226 leukemia, 94% and 115%; in the experiment with OVCAR-8 ovarian it was 107% and 101%; in the experiment with OVCAR-5 ovarian, 91.4% and 108%; with SK-OV-3 ovarian it was 103% and 107%. For the same compound, the growth in the experiment on IGROV1 ovarian is 109% and 118%; in the experiment with OVCAR-3 ovarian it was 99.8% and 112%; in the experiment with HS 578T breast, 116%; in the experiment with T-47D breast it was 98.7%; in the experiment on BT-549 breast it was 104% and 107%; with MDA-MB-435 melanoma, 100% and 106%. Besides, the growth in the experiment with SW-620 colon is 98.5% and 101%; in the experiment on MCF7 breast it was 104% and 96.8%; in the experiment on HCT-116 colon, 101% and 107%; in the experiment with HCC-2998 colon it was 102%; with KM12 colon it was 100% and 105%.

As for `CC[C@H](C)[C@H](NC(=O)[C@H]1CCCCN1C)C(=O)N(C)[C@H](CCc1nc(C(=O)N[C@@H](Cc2ccccc2)C[C@H](C)C(=O)O)cs1)C(C)C`, the growth is 20.4% with MOLT-4 leukemia; 18.6% in the experiment on SR leukemia; 25.2% with RPMI-8226 leukemia; 15.8% in the experiment with OVCAR-8 ovarian; 46.8% in the experiment with OVCAR-5 ovarian; 12.3% with SK-OV-3 ovarian. Moreover, the growth in the experiment on IGROV1 ovarian is 41.5%; in the experiment on OVCAR-3 ovarian it was -4.67% (active); in the experiment on HS 578T breast it was 27.7%; with NCI/ADR-RES ovarian, 73.3%; with T-47D breast it was 52.6%; in the experiment with BT-549 breast, -3.33% (active). For the same compound, the growth is -38.1% (active) in the experiment on MDA-MB-435 melanoma; 27.6% with SW-620 colon; 14.2% in the experiment with MCF7 breast; 2.59% (active) in the experiment with HCT-116 colon; 21.5% with HCC-2998 colon; 9.24% (active) in the experiment on KM12 colon.

For the compound `O=[N+]([O-])c1ccc(OCc2ccc(S(=O)(=O)F)c(Cl)c2)c(Cl)c1`, the growth was 68.2% in the experiment with MOLT-4 leukemia; 87.5% with SR leukemia; 97.8% in the experiment with RPMI-8226 leukemia; 105% in the experiment with OVCAR-8 ovarian; 99% in the experiment with OVCAR-5 ovarian; 107% in the experiment on SK-OV-3 ovarian. Besides, the growth was 100% in the experiment with IGROV1 ovarian; 112% in the experiment with OVCAR-3 ovarian; 95.4% in the experiment with HS 578T breast; 97% in the experiment on T-47D breast; 91.6% in the experiment on BT-549 breast; 113% with MDA-MB-435 melanoma. Besides, the growth with SW-620 colon is 98.8%; in the experiment on MCF7 breast, 92.8%; with HCT-116 colon, 90.1%; in the experiment with HCC-2998 colon it was 105%; with KM12 colon, 113%.

On to `CCCN1C(=O)NC(=O)C(CC)(N2C(=O)c3c(F)c(F)c(F)c(F)c3C2=O)C1=O` (configuration not stated), for which the growth with MOLT-4 leukemia is -79.6% (active); with SR leukemia it was -76.5% (active); in the experiment with RPMI-8226 leukemia it was -30% (active); in the experiment with OVCAR-8 ovarian, -56.7% (active); in the experiment on OVCAR-5 ovarian, -88.1% (active); in the experiment with SK-OV-3 ovarian, -25.4% (active). In addition, the growth with IGROV1 ovarian was -77.9% (active); in the experiment on OVCAR-3 ovarian, -96.4% (active); in the experiment on HS 578T breast, -24.6% (active); with NCI/ADR-RES ovarian, -28.5% (active); in the experiment with T-47D breast it was -52.3% (active); with BT-549 breast, -78.8% (active). The growth with MDA-MB-435 melanoma was -60.3% (active); in the experiment with SW-620 colon it was -92.9% (active); in the experiment on MCF7 breast, -76.5% (active); with HCT-116 colon it was -78.2% (active); in the experiment with HCC-2998 colon, -87% (active); in the experiment on KM12 colon, -96.2% (active).
